Gal4-VP16 FLuc = Gal4-VP16 reporter inhibition counter-screen; Drosophila S2 Gal4-VP16 UAS-luciferase, luminescence, 20 h; hit rate 3.5% among 310,000; Potency, µM (top dose mostly 53.6 µM), usual class: inhibitors;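 further: Gal4-VP16 expression switched on by copper sulfate through the metallothionein promoter; nearly all actives have a fitted effect of over 50% in size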
RORg inh = blocks mouse ROR gamma transcriptional activity; P51450; Drosophila S2 Gal4-RORgamma UAS-luciferase reporter, 20 h; Potency, µM (highest dose often 53.6 µM), most hits filed as inhibitors; hit rate 5.4% among 310,000; AID 2551; further: nearly all actives have a fitted effect of over 60% in size
Target sequence (P51450 whole entry, looked up, the tested form may be a part): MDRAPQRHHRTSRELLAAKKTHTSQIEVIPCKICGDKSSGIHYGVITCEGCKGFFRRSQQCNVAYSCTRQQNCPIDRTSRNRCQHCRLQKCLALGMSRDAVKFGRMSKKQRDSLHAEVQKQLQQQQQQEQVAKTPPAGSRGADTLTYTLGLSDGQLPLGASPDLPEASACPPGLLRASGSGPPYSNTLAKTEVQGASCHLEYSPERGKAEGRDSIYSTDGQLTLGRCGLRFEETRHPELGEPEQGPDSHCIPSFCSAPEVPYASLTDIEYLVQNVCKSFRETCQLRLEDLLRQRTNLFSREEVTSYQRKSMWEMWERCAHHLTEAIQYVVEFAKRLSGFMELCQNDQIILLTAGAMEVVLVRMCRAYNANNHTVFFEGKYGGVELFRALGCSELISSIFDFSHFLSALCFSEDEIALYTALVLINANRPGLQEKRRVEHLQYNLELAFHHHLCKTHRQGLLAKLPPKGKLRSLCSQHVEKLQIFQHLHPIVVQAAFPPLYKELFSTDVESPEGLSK
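Drosophila S2 cells stably expressing Gal4-DBD/mouse RORγ fusion under metallothionein promoter plus UAS-luciferase; compound 1 h, then 700 uM CuSO4 induction for 20 h at ambient temperature; inhibition read as reduced luminescence.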
ATXN2 expr inh = ATXN2 expression inhibition; HEK-293 ATXN2-luciferase reporter, luminescence, 24 h; Potency, µM (doses to about 57 µM), actives largely listed as inhibitors; hit rate 0.72% among 360,000; further: nearly all actives have a fitted effect of over 55% in size
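qHTS (up to 57 uM final) was run with 24 h compound exposure of reporter cells at 37 °C. Each well was multiplexed: SteadyGlo luminescence measured ATXN2-luciferase expression after a fluorogenic Gly-Phe-AFC viability readout (25 uM final).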
TGFb inhibitor = blocks TGF-b signaling. HepG2 CAGA-GFP TGF-b/SMAD3 reporter, GFP fluorescence, 18 h; TGF-beta stimulated, 500 pg/mL final. Potency, µM (highest dose often 46.1 µM), hits mostly inhibitors. hit rate 1.2% among 410,000; further: nearly all actives have a fitted effect of over 65% in size
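Read-out: total well GFP (ex488/em500-530) summed from mean per-cell fluorescence. Cells: HEPG2 CAGA-GFP, 1% FBS DMEM, 18 h at 37 degrees C with 500 pg/mL final TGF-beta. Unstimulated wells served as the full-inhibition control; stimulated DMSO wells = 0%.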
HepG2 tox = counter-screen for TGF-b inhibitors: cytotoxicity in HepG2 cells; HepG2 CAGA-GFP viability, ATP luminescence, 18 h; Potency, µM (top dose mostly 46.1 µM), most hits filed as cytotoxic; hit rate 0.76% among 410,000
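HepG2 CAGA-GFP cells (1000/well, DMEM with 1% FBS) received compound, then TGF-beta at 500 pg/mL final, and were incubated 18 hours at 37 degrees C. Viability was read by CellTiter-Glo luminescence. Media-only wells were set as complete cell-killing and DMSO as no toxicity.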
ATXN viability = viability counter-screen for ATXN expression inhibitors; Potency, µM (titrated, usually from 56.7 µM), usual class: cytotoxic; hit rate 0.49% among 400,000; S2 cells (HEK-293 line with an ATXN2-luciferase reporter) viability, CellTiter-Fluor protease fluorescence, 24 h; further: nearly all actives have a fitted effect of over 40% in size
Each line names hits and unclear results; the compound was inactive in the other large screens. Only some compounds are listed: those with a hit (about 6.3% of all), similar ones and a draw of the others. The call rests on the fitted dose curve; in most records, active means well fitted curve in the direction sought with a large enough effect; inconclusive means small, poorly fitted or top-dose-only effect, or another doubt; inactive means no such curve, though single readings can be large; an effect the other way counts as inactive or inconclusive.

Cc1cc(Cl)ccc1NC(=S)NC1CCCC1	Gal4-VP16 FLuc 14µM, RORg inh 2.2µM
CCOC(=O)c1cnc2ccc(OCC)cc2c1NCc1ccccc1OC	Gal4-VP16 FLuc inconclusive, RORg inh 13µM, ATXN2 expr inh inconclusive, ATXN viability inconclusive
Cc1nc(SCC(=O)Nc2cccc(Cl)c2)n[nH]1	none
CN(C)CCCNc1nc2cc(-c3cccc(C(F)(F)F)c3)sc2c(=O)n1C	ATXN2 expr inh 20µM, TGFb inhibitor inconclusive, ATXN viability 32µM (no result: Gal4-VP16 FLuc, RORg inh)
[O-][n+]1cccc2c(Br)cc(Br)c(O)c21	Gal4-VP16 FLuc 0.708µM, RORg inh 0.562µM
CN(Cc1ccccc1)C(=S)NC(=O)c1ccc(-c2ccccc2)cc1	Gal4-VP16 FLuc 0.089µM, RORg inh 0.28µM
CCc1ccc(/C=C/C(=O)C2C(=O)c3ccccc3C2=O)cc1	Gal4-VP16 FLuc inconclusive, ATXN2 expr inh inconclusive
Cc1ccc(C)c(NC(=O)CSc2n[nH]c(-c3ccccn3)n2)c1	Gal4-VP16 FLuc inconclusive, RORg inh 6.3µM, ATXN2 expr inh 18µM, ATXN viability inconclusive
COc1ccc(CNc2ncnc3c2[nH]c2cc(OC)c(OC)cc23)cc1	ATXN2 expr inh inconclusive
CCN(CC(=O)Nc1cc(C)nn1-c1nc(C)cc(C)n1)Cc1ccccc1	Gal4-VP16 FLuc 6.3µM, RORg inh 1.4µM, TGFb inhibitor inconclusive
COC(=O)c1ccc2nc(-c3ccccc3)c(Cc3ccccc3OC)n2c1	none (no result: Gal4-VP16 FLuc, RORg inh)
S=C(NCc1ccco1)N1CCN(c2nc(-c3ccc(Cl)cc3)cs2)CC1	Gal4-VP16 FLuc inconclusive, RORg inh 11.2µM, ATXN2 expr inh inconclusive, TGFb inhibitor inconclusive
On1c2c(c3c4nonc4ccc31)CCCC2	Gal4-VP16 FLuc 22µM, RORg inh inconclusive (no result: ATXN2 expr inh, TGFb inhibitor, HepG2 tox, ATXN viability)
COc1ccc(/C=C/C(=O)c2ccc(C)s2)cc1	none (no result: ATXN2 expr inh, TGFb inhibitor, HepG2 tox, ATXN viability)
CS(=O)(=O)c1ncc(Cl)c(C(=O)N(Cc2ccc(Cl)cc2)Cc2ccco2)n1	ATXN2 expr inh 5.62µM, TGFb inhibitor 5.01µM, HepG2 tox 3.16µM (no result: Gal4-VP16 FLuc, RORg inh, ATXN viability)
Nc1nc(Nc2ccccc2)nc(NCc2ccco2)c1[N+](=O)[O-]	RORg inh inconclusive, ATXN viability inconclusive
O=C(c1ccc(C(=O)N2CCC(N3CCCC3)CC2)c(Nc2ccccc2)c1)N1CCC(N2CCCC2)CC1	none (no result: Gal4-VP16 FLuc, RORg inh, TGFb inhibitor, HepG2 tox, ATXN viability)
CC(=O)NNC(=O)c1[nH]c2ccc(Cl)cc2c1-c1ccccc1	TGFb inhibitor inconclusive (no result: ATXN2 expr inh)
FC(F)(F)c1cc(Oc2ccccc2)nc(-c2ccccn2)n1	RORg inh inconclusive
Cc1ccc2c(c1)Oc1ccc([N+](=O)[O-])cc1C(=O)N2	none
CC1CCCN(C(=S)Nc2ccc(Nc3ccccc3)cc2)C1 (centres undefined)	Gal4-VP16 FLuc inconclusive, RORg inh 11.2µM, TGFb inhibitor inconclusive
N#C/C(=C\Nc1ccccc1O)c1nc2ccccc2o1	Gal4-VP16 FLuc 3.5µM, RORg inh inconclusive, TGFb inhibitor inconclusive, ATXN viability inconclusive
Cc1cc(C)n(-c2nc(NCCCO)c3c4c(sc3n2)CCCC4)n1	Gal4-VP16 FLuc 2.8µM, RORg inh 1.6µM, ATXN viability inconclusive
CCCCCC(=O)NC(=S)Nc1ccc(NC(=O)c2ccco2)cc1	Gal4-VP16 FLuc inconclusive, RORg inh 10µM
O=C(N/N=C/c1ccco1)c1cc(-c2ccccc2)nc2ccccc12	Gal4-VP16 FLuc 10µM, RORg inh 7.08µM
O=C(Nc1ccc(F)c(F)c1)c1cnn2c1NC(=C1CC1)C=C2C(F)(F)F	none (no result: Gal4-VP16 FLuc, RORg inh, ATXN2 expr inh, ATXN viability)
Cc1nc(Cc2nnc(SC(C)C(=O)Nc3ccccc3)o2)cs1 (centres undefined)	none (no result: Gal4-VP16 FLuc, RORg inh, ATXN2 expr inh)
Cc1ccc(NC(=O)c2cc(C(C)(C)C)nn2Cc2ccccc2)cc1	TGFb inhibitor inconclusive
CCNc1ncc2nc(-c3ccc(OC)cc3)c(=O)n(CCc3ccccc3)c2n1	none (no result: ATXN2 expr inh, TGFb inhibitor, HepG2 tox, ATXN viability)
Cc1ccc(-c2nnc(-c3ccccc3)o2)cc1	Gal4-VP16 FLuc 10µM, RORg inh inconclusive
Cc1nn(-c2ccccc2)c(N2CCCCC2)c1/C=N/NC(=O)c1ccncc1	RORg inh inconclusive
Nc1ccc(N)c([N+](=O)[O-])c1	ATXN viability inconclusive (no result: Gal4-VP16 FLuc, RORg inh, TGFb inhibitor, HepG2 tox)
COc1ccc(NC(=S)NCC(O)c2ccccc2)c(OC)c1 (centres undefined)	none
CCN(CC)c1ccc(/C=N/NC(=S)NCc2ccc(OC)cc2)cc1	Gal4-VP16 FLuc 1.4µM, RORg inh 0.89µM (no result: ATXN viability)
COc1ccc(-c2nnc(-c3ccc(C)cc3)o2)cc1	Gal4-VP16 FLuc inconclusive, RORg inh inconclusive

Assay outcomes as filed in PubChem.
